Some test systems named below: DU-145 prostate; K-562 leukemia; MALME-3M melanoma; MDA-MB-231 breast; RXF 393 renal; SF-268 CNS; SF-295 CNS; SF-539 CNS; UACC-257 melanoma; M14 melanoma.
What all share (assay): NCI-60 one-dose screen, 48 h (100 = growth as untreated, 0 = no growth, -100 = all killed)
What all share (conditions): 10 µM unless noted

Compounds without any hit were thinned out: in the full panel of roughly 83,000, 20% have a hit.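 Step 1: grow cells in 96-well plates. Step 2: add test compound at a single concentration. Step 3: incubate 48 h. Step 4: record percent growth.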 A number with no mark means an inactive call. Calls of active or inactive are those of the source. Rule for the calls: active = growth percent below 10; inactive = the rest.

As to `CCN1CCN(C(=O)[C@]23CCC(C)(C)C[C@H]2C2=CC[C@@H]4[C@@]5(C)CC/C(=N/O)C(C)(C)[C@@H]5CC[C@@]4(C)[C@]2(C)CC3)CC1`, the growth in the test with DU-145 prostate was 86.4%; in the test with K-562 leukemia it was 58.8%; in the test on MALME-3M melanoma it was 62.9%; in the test with MDA-MB-231 breast, 9.19% (active); with RXF 393 renal it was 81.2%; with SF-268 CNS it was 67.2%. Moreover, the growth is 65.7% in the test with SF-295 CNS, 80.4% in the test with SF-539 CNS, 80.4% in the test on UACC-257 melanoma and 65.6% with M14 melanoma.

For the compound `Cc1ccccc1-c1nc(C(Cl)Cl)nc2cc(-c3ccccc3)nn12`, the growth was 57.8% in the test on DU-145 prostate; 52.2% with K-562 leukemia; 86.2% in the test with MALME-3M melanoma; 44.9% with MDA-MB-231 breast; 3.45% (active) with RXF 393 renal; 88.1% in the test with SF-268 CNS. Further, the growth is 81.6% in the test on SF-295 CNS, 76.3% in the test on SF-539 CNS, 107% with UACC-257 melanoma and 94% in the test with M14 melanoma.

Regarding `CCSc1ncnc2c1ncn2C1OC(CO)C(O)C1O` (centres undefined), the growth with DU-145 prostate is 22.7%; in the test with K-562 leukemia, 15.9%; with MALME-3M melanoma, 53.5%; in the test with MDA-MB-231 breast it was 64.4%; with RXF 393 renal, 36.7%; in the test with SF-268 CNS it was 19.4%. Besides, the growth was 31.4% with SF-295 CNS, 25.3% in the test on SF-539 CNS, 59.6% in the test with UACC-257 melanoma and 29.6% with M14 melanoma.

Consider `Cc1cc(N2CCOCC2)nc(N(CCCNc2ccnc3cc(Cl)ccc23)Cc2ccco2)n1`, for which the growth was 52.6% in the test with DU-145 prostate; 4.98% (active) in the test with K-562 leukemia; 53.6% in the test on MALME-3M melanoma; 19.6% in the test with MDA-MB-231 breast; 21.2% in the test with RXF 393 renal; 50.7% in the test on SF-268 CNS. Also, the growth in the test on SF-295 CNS was 16.6%; with SF-539 CNS, -2.57% (active); in the test with UACC-257 melanoma, 85%; with M14 melanoma, -3.48% (active).

For `NNC(=O)c1nc2ccccc2[nH]1`, the growth in the test with DU-145 prostate was 112%; with K-562 leukemia it was 87.2%; in the test on MALME-3M melanoma it was 107%; in the test on MDA-MB-231 breast, 103%; in the test with RXF 393 renal it was 124%; in the test with SF-268 CNS it was 102%. Further, the growth was 104% with SF-295 CNS, 103% in the test with SF-539 CNS, 65.9% with UACC-257 melanoma and 92.4% in the test with M14 melanoma.

Consider `Nc1c(C(=O)Nc2c(Cl)cccc2Cl)sc2nc3c(cc12)CCCC3`, for which the growth with DU-145 prostate is 88.4%; in the test with K-562 leukemia, 14.8%; in the test on MALME-3M melanoma it was 59.2%; in the test with MDA-MB-231 breast, 82.5%; in the test with RXF 393 renal it was 87.9%; in the test with SF-268 CNS, 80.9%. The figures for the growth in the test on SF-295 CNS, in the test on SF-539 CNS and with M14 melanoma were 75.8%, 75.8% and 46.6%, respectively.

As for `O=S(=O)(NCCNc1cc(-c2cn(-c3ccccc3)nc2-c2cccc(O)c2)ccn1)c1ccc(Cl)cc1`, the growth in the test with DU-145 prostate was 62.8%; with K-562 leukemia, 2.13% (active); in the test with MALME-3M melanoma it was 34.5%; with MDA-MB-231 breast, -2.86% (active); in the test with RXF 393 renal, 38%; in the test with SF-268 CNS it was 40.2%. Besides, the growth in the test with SF-295 CNS was 13.3%; in the test on SF-539 CNS, 61.8%; in the test on M14 melanoma, 23.5%.

As for `CCc1ccccc1NC(=O)c1sc2nc3c(cc2c1N)CCCC3`, the growth in the test on DU-145 prostate is 51.7%; in the test on K-562 leukemia, 12.1%; in the test with MALME-3M melanoma, 55.7%; in the test with MDA-MB-231 breast, 51.3%; with RXF 393 renal, 49.8%; in the test with SF-268 CNS, 49.2%. Further, the growth with SF-295 CNS was 29.6%; in the test with SF-539 CNS, 13.9%; in the test on M14 melanoma, 24.1%.

Turning to `CCN1CCN(C(=O)[C@]23CCC(C)(C)C[C@@H]2C2=CC[C@@H]4[C@@]5(C)C/C(=C/c6cccnc6)C(=O)C(C)(C)[C@@H]5CC[C@@]4(C)[C@]2(C)CC3)CC1`, the growth is 50% in the test on DU-145 prostate; 6.69% (active) in the test with K-562 leukemia; 30.3% in the test with MALME-3M melanoma; 40.7% with MDA-MB-231 breast; -7.84% (active) in the test on RXF 393 renal; 37.6% with SF-268 CNS. For the same compound, the growth was 16.7% in the test with SF-295 CNS, 41.5% in the test with SF-539 CNS, 3.05% (active) in the test with UACC-257 melanoma and 34.4% in the test on M14 melanoma.

For `N#Cc1cnc2cc(OC[C@@H](O)CO)c(NC(=O)CC3CSSC3)cc2c1Nc1ccc(OCc2cccc(F)c2)c(Cl)c1`, the growth in the test on DU-145 prostate was -85.1% (active); in the test with K-562 leukemia it was -37.4% (active); in the test on MALME-3M melanoma it was -67.6% (active); in the test on MDA-MB-231 breast it was -60.5% (active); in the test on RXF 393 renal, -72.9% (active); in the test on SF-268 CNS, -57% (active). Moreover, the growth was -80.5% (active) in the test on SF-295 CNS, -79.7% (active) in the test with SF-539 CNS and -78.7% (active) with M14 melanoma.

Take `CCCCC[C@H]1CC=C2C(=O)C(Cl)=C[C@@H]2CC=CCCCC(=O)O[C@@H](CCCCC)CC=C2C(=O)C(Cl)=C[C@@H]2CC=CCCCC(=O)O[C@@H](CCCCC)CC=C2C(=O)C(Cl)=C[C@@H]2CC=CCCCC(=O)O1`: the growth in the test on DU-145 prostate was 59.9% [8 µM]; in the test on K-562 leukemia, 27.7% [8 µM]; with MALME-3M melanoma, 105% [8 µM]; in the test on MDA-MB-231 breast, 53.1% [8 µM]; with RXF 393 renal, 79.2% [8 µM]; in the test on SF-268 CNS it was 73.1% [8 µM]. Also, the growth in the test with SF-295 CNS was 106% [8 µM]; in the test with SF-539 CNS, 88% [8 µM]; in the test with UACC-257 melanoma it was 76.3% [8 µM]; in the test on M14 melanoma, 48.2% [8 µM].

With `COc1ccc(C2c3ccccc3NC(=O)N2C2CCN(C)CC2)c(OC)c1` (centres undefined), the growth is 105% in the test with DU-145 prostate; 93.1% in the test with K-562 leukemia; 88.1% with MALME-3M melanoma; 91.9% with MDA-MB-231 breast; 97.1% with RXF 393 renal; 98.2% with SF-268 CNS. Moreover, the growth was 90.6% in the test on SF-295 CNS, 95.2% in the test with SF-539 CNS and 85.3% in the test on M14 melanoma.

As to `C=C1C(=O)O[C@H]2[C@H]1CC/C(Cn1cc(-c3ccc(OC)cc3)nn1)=C\CC[C@@]1(C)O[C@@H]21`, the growth was -35% (active) in the test with DU-145 prostate; -9.11% (active) in the test with K-562 leukemia; -62.3% (active) with MALME-3M melanoma; -12.3% (active) in the test with MDA-MB-231 breast; -63.6% (active) in the test with RXF 393 renal; 12.7% with SF-268 CNS. Besides, the values for the growth with SF-295 CNS, in the test with SF-539 CNS and with M14 melanoma were 88.8%, -16.6% (active) and -43.9% (active), respectively.

For the origin of these results see PubChem BioAssay (NCI).
